Shown is part of a subset that was picked to be rich in hits.
LmPK inh: LmPK (Leishmania mexicana) enzyme inhibition. Q27686. purified LmPK, Kinase-Glo ATP luminescence, 1 h. Potency, µM (doses to about 57.5 µM), for the others: at the top dose activity change, negative = inhibition, most hits filed as inhibitors. 290,000 tested, 0.37% active. AID 1721; also: potency is read from the fitted curve at half-maximal effect; % is scaled to controls: 0 for no effect and ±100 for the full control effect
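qHTS format; LmPK 0.1 nM; substrates PEP 0.5 mM and ADP 0.1 mM. One-hour room-temperature incubation, then coupled luciferase luminescence; 0.5 nM enzyme wells mark activation.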
Sm TGR inh: S. mansoni TGR enzyme inhibition; AID 485364; Q962Y6; Potency, µM (titrated, usually from 114 µM), for the others: at the top dose activity change, negative = inhibition, hits mostly inhibitors; 360,000 tested, 3% active; purified TGR, DTNB reduction, TNB absorbance 405 nm; also: potency is read from the fitted curve at half-maximal effect; % is scaled to controls: 0 for no effect and ±100 for the full control effect; nearly all actives have a fitted effect of over 60% in size
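TGR 20 nM + NADPH 100 uM (dispensed conc.), cpd preinc 15 min RT; start with NADPH (500 uM addition) then DTNB (15 mM addition). Kinetic TNB absorbance, 405 nm filter. Four-parameter Hill fit across titration.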
Shiga inhibitor: blocks Shiga toxin action in Vero cells. Vero cells, Shiga toxin protein synthesis inhibition reporter. 290,000 tested, 9.2% active. inhibition, % at 38.7 µM; in the data active = inhibition mostly above about 28%, no sharp cut-off; inactive = mostly below about 43%; also: 0% is about no effect
Giardia FBPA inh: blocks Giardia fructose-bisphosphate aldolase activity; purified Giardia FBPA; A8B2U2; Potency, µM (top dose mostly 59.6 µM), inactives show top-dose activity, negative = inhibition, actives largely listed as inhibitors; 290,000 tested, 0.71% active; AID 2451; also: potency is read from the fitted curve at half-maximal effect; % is scaled to controls: 0 for no effect and ±100 for the full control effect; nearly all actives have a fitted effect of over 55% in size
Target sequence (A8B2U2 whole entry, looked up): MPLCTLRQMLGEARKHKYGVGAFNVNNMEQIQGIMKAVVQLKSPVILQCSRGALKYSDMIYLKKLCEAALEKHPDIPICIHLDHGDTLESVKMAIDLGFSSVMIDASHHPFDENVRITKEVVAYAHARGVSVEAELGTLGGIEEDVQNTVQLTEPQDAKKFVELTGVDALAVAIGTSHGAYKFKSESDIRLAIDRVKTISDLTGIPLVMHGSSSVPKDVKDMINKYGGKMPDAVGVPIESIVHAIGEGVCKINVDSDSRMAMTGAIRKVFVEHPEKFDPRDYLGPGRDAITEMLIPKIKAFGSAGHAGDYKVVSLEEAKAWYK
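Giardia FBPA (40 nM reagent) was preincubated 10 min at RT with compound (up to 57.5 uM final), then substrate plus GAPDH/TPI/NAD/arsenate coupling system with diaphorase/resazurin was added; resorufin fluorescence (525/598 nm) was read after 20 min.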
CHX counter: counter-screen for Shiga toxin inhibitors: cycloheximide protein synthesis inhibition; cell reporter, cycloheximide protein synthesis inhibition counterscreen; 300,000 tested, 12% active; AID 2314; max response, %; in the data active = max response mostly above about 13%, no sharp cut-off; inactive = mostly below about 14%; also: read at 38.3 µM for the half of the compounds with a filed dose; 0% is about no effect
Tb PYK inh: blocks Trypanosoma brucei pyruvate kinase; Potency, µM (titrated, usually from 76.8 µM), for inactives: at the highest dose activity, negative = inhibition, actives largely listed as inhibitors; AID 624173; 410,000 tested, 0.12% active; TbPYK enzyme, Kinase-Glo Plus ATP luminescence, 45 min; also: potency is read from the fitted curve at half-maximal effect; % is scaled to controls: 0 for no effect and ±100 for the full control effect; nearly all actives have a fitted effect of over 50% in size
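TbPYK + substrate in 50 mM TEA pH 7.2, 100 mM KCl, 10 mM MgCl2, 0.05% BSA, 0.01% Tween-20; cpd pinned; ADP 130 uM final; 45 min RT; Kinase-Glo Plus 10 min; luminescence endpoint.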
Starred values were filed as active, the others as inactive; ? = inconclusive; nt = no result shown; ! = not confirmed by another sample; [ ] = another dose, or the depositor's remark. Unless noted, calls follow the shape of the dose curve; as a rule, active = well fitted curve in the direction sought with a large enough effect; inconclusive = small, poorly fitted or top-dose-only effect, or another doubt; inactive = no such curve, though single readings can be large; an effect the other way counts as inactive or inconclusive.

SMILES	LmPK inh	Sm TGR inh	Shiga inhibitor	Giardia FBPA inh	CHX counter	Tb PYK inh
CC1=CC(c2ccc(Cl)cc2)n2nc(NC(=O)CCCC(=O)O)nc2N1 (stereo unspecified)	-10%	22µM*	1	-14%	-3	-3%
Cc1cc(O)c(CN2CCN(c3ccccc3)CC2)cc1C	0%	-2%	-13	6%	-3	-7%
O=C(Cc1ccccc1)Nc1sc2c(c1C(=O)Nc1ccc(Cl)cc1)CCCC2	nt	0%	38	nt	31*!	-20%
O=C(O/N=C(\c1ccccc1)c1ccccn1)c1ccc(Cl)c(Cl)c1	4%	-3%	-12	11%	2	-2%
COc1ccc(C(=O)Nc2ccc(N3CCN(C)CC3)cc2)cc1	3%	4%	nt	-5%	48*	2%
CC1=C(c2ccc(Cl)cc2)S(=O)(=O)N=C1N1CCN(c2cccc(C(F)(F)F)c2)CC1	nt	-7%	nt	nt	nt	2%
Cc1ccc(C2NC(=O)c3c(sc4c3CCN(C)C4)N2)o1 (stereo unspecified)	2%	-17%[11.4 µM]	-13	?	-2	4%
O=C(CCS(=O)(=O)c1ccc(Br)cc1)Nc1ccc(Cl)c(C(F)(F)F)c1	nt	-17%	nt	nt	nt	-9%[15.4 µM]
CN(C)S(=O)(=O)c1cccc(NC(=S)N/N=C/c2ccco2)c1	4%	40µM*	25	9%	14*	0%
NC(=O)c1c(NC(=O)C(=O)N2CCOCC2)sc2c1CCCC2	0%	-30%	9	3%	6	-9%
O=C(Nc1cccnc1)c1ccc(-c2cc(Cl)ccc2Cl)o1	2%	nt	49	0%	22*	5%
COC(=O)c1ccc(N2CCCCC2)c(N)c1	-1%	nt	100*	0%	57*	-20%
O=C(Nc1ccccc1OC(F)F)c1ccc(Br)o1	-3%	2%	1	8%	6	-3%
Cc1ccc(CN/C=C/C(=O)c2ccc(Br)cc2)cc1	-1%	6%	60*	0%	37*	-8%
Nc1ccc(-n2cnc3cc([N+](=O)[O-])ccc32)cc1	2%	7%	97*	-14%	18*	-7%
Cc1cnc(NC(=O)COc2ccccc2)s1	-12%	13%	110*	-6%	59*	-2%
CN(C(=O)COC(=O)c1ccc(Cl)cc1N)C1CCCCC1	0%	6%	13	1%	21*	-1%
C=CCc1cc(F)c(S(=O)(=O)N2CCN(S(=O)(=O)c3ccc4c(c3)OCCO4)CC2)cc1F	nt	nt	-7	nt	-2	nt
CC(=O)NCCNC(=O)c1ccc2c(=O)n(CCc3ccccc3)c(=O)[nH]c2c1	nt	-1%	nt	nt	nt	1%
Nn1c(SCC(=O)NCC2CCCO2)nnc1-c1ccco1 (stereo unspecified)	nt	nt	nt	nt	nt	9%
Cc1ccc(C(=O)Nc2ccc(Nc3ccccc3)cc2)cc1Br	nt	nt	nt	nt	nt	3%
O=[N+]([O-])c1ccc(N/N=C/c2c[nH]c3ccccc23)cc1	-7%	-14%	61*	0%	26*	3%
Cn1cc(C(C[N+](=O)[O-])c2ccccc2)c2ccccc21 (stereo unspecified)	7%	-31%	-5	18%	1	2%
O=C(Nc1cccc(Cl)c1)NC1CCS(=O)(=O)C1 (stereo unspecified)	0%	7%	-4	3%	-1	-18%
Fc1cccc(Cl)c1/C=N/Nc1ccccn1	-2%	-5%	58	4%	10	0%
SMILES	LmPK inh	Sm TGR inh	Shiga inhibitor	Giardia FBPA inh	CHX counter	Tb PYK inh
Oc1ccc(C(c2nnnn2CCc2ccccc2)N2CCN(c3nc4ccccc4s3)CC2)cc1 (stereo unspecified)	6%	8.9µM*	-2	-1%	1	-2%
COc1ccc(-c2cc(C(F)(F)F)n3ncc(C(=O)O)c3n2)cc1OC	0%	9%	-17	6%	25*	5%
CCCCC1=CC2=CC(=O)C(C)(OC(=O)CCc3ccccc3)C(=O)C2=CO1 (stereo unspecified)	-7%	45µM*	-4	0%	-3	-22%
Cc1nnc(SCC(=O)Nc2cccc(S(=O)(=O)N(C)c3ccccc3)c2)s1	-1%	-1%	-67	-15%	38*	-6%
Cc1cc(N)n2nc(C)c(-c3ccc(Cl)cc3)c2n1	0%	7%	6	-3%	8	5%
O=C(Nc1ccc2c(c1)OCO2)N1CCC(CO)(CC2CCCCO2)CC1 (stereo unspecified)	6%	-1%	46*	-6%	17*	-6%
COC(=O)/C(=C\C(=O)c1ccccc1)Nc1cccc(C(F)(F)F)c1	-5%	-24%	98*	-18%	44*	0%

Source: PubChem BioAssay (National Center for Advancing Translational Sciences (NCATS))
